These results are taken from PubChem BioAssay (NCATS).

SMILES strings stand for the structures. Results filed as inconclusive are left out. Active and inactive are the calls of the source. Calls follow the shape of the dose curve; as a rule, active = well fitted curve in the direction sought with a large enough effect; inconclusive = small, poorly fitted or top-dose-only effect, or another doubt; inactive = no such curve, though single readings can be large; an effect the other way counts as inactive or inconclusive.

The first assay addresses Luciferin 4-monooxygenase (Photinus pyralis) (UniProt P08659). Description: Primary firefly luciferase (FLuc) qHTS assay for identification of artifact compounds. (AID 1845220). Also: nearly all actives have a fitted effect of over 60% in size. The note with it: purified firefly luciferase, luminescence, 5 min; series mostly up to 54.1 µM. Summed up:
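qHTS, 15 min compound preincubation with substrate (10 uM luciferin, 10 uM ATP) at RT, then 10 nM FLuc; 5 min; luminescence; % inhibition vs no-enzyme/DMSO controls, 4-parameter Hill fit.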
In general terms: qHTS replaces the single test concentration by a dilution series.
Consider `O=C(N[C@H]1N=C(c2ccccc2F)c2cccc3c2N(CC3)C1=O)c1cc2ccccc2[nH]1`, for which the molecule was called inactive.

Turning to `CCOC(=O)c1ncn2c1CN(C)C(=O)c1c(I)cccc1-2`, the call was inactive.

Regarding `CCCOC(=O)Cc1ccc(OCC(=O)N(CC)CC)c(OC)c1`, the molecule was called inactive.

In the case of `CC[C@H]1C[C@H]2[C@@H]3CCC4=CC(=O)CC[C@@H]4[C@H]3CC[C@]2(C)[C@H]1O`, the molecule was called inactive.

Tested on in the next assay: not listed separately
The experiment in a line: Primary fluorescence-based thiol-reactive (MSTI) qHTS assay for identification of artifact compounds. (AID 1845221).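 Also: thiol-reactive compounds lower the probe fluorescence signal; nearly all actives have a fitted effect of over 65% in size.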 The note with it: MSTI thiol-reactivity probe, 1 h; series mostly up to 53.8 µM. Summed up:
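Reactivity toward the thiol probe MSTI (4 uM) is scored by fluorescence at Ex/Em 525/598 nm after 1 h at room temperature. Acetyl-MSTI and MSTI define the activity scale.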
Turning to `O=C(N[C@H]1N=C(c2ccccc2F)c2cccc3c2N(CC3)C1=O)c1cc2ccccc2[nH]1`, the call was inactive.

`O=C(N[C@@H]1N=C(c2ccccc2F)c2cccc3c2N(CC3)C1=O)c1cc2ccccc2[nH]1`: the call was inactive.

Regarding `CCOC(=O)c1ncn2c1CN(C)C(=O)c1c(I)cccc1-2`, the call was inactive.

Take `CCCOC(=O)Cc1ccc(OCC(=O)N(CC)CC)c(OC)c1`: the molecule was called inactive.

Take `CC[C@H]1C[C@H]2[C@@H]3CCC4=CC(=O)CC[C@@H]4[C@H]3CC[C@]2(C)[C@H]1O`: the molecule was classed as inactive.
